# Screening data deposited in PubChem BioAssay by National Center for Advancing Translational Sciences (NCATS).
# TrxR1 substrate = is turned over as a substrate by rat TrxR1. AID 588456. 390,000 tested, 0.01% active. O89049. Potency, µM (doses to about 114 µM), without a hit: top-dose activity change, negative = substrate turnover. purified TrxR1 substrate turnover, NADPH consumption readout; also: potency is read from the fitted curve at half-maximal effect; % is scaled to controls: 0 for no effect and ±100 for the full control effect; nearly all actives have a fitted effect of over 50% in size
#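 Rat TrxR1, dispensed at 90 nM, was prereduced with 400 uM NADPH (final) for 5 min at ~22 deg C, then incubated with compound 15 min before 400 uM selenite. A first-read NADPH fluorescence drop versus no-compound background flagged substrates.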
# GLS inh = blocks human kidney-isoform glutaminase activity | O94925 | GLS enzymatic activity, qHTS titration | Potency, µM (series often up to 45.5 µM), for the others: top-dose activity change, negative = inhibition, actives largely listed as inhibitors | 410,000 tested, 0.21% active; also: potency is read from the fitted curve at half-maximal effect; % is scaled to controls: 0 for no effect and ±100 for the full control effect
#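 Read-out is an Amplex red fluorescence increase coupled through glutamate oxidase and HRP, measured before and after 30 min room-temperature incubation. hKGA is in 45 mM KH2PO4 (pH 8.2) with 0.02% Tween-20; glutamine added as 1mM solution.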
# KAT2A inh = blocks human GCN5L2 histone acetyltransferase; GCN5L2 HAT assay, ThioGlo1 CoA-SH fluorescence; 390,000 tested, 0.21% active; Potency, µM (titrated, usually from 58.9 µM), inactives show at the top dose activity change, negative = inhibition, usual class: inhibitors; AID 504327; also: potency is read from the fitted curve at half-maximal effect; % is scaled to controls: 0 for no effect and ±100 for the full control effect
# Target sequence (Q92830 whole entry, looked up): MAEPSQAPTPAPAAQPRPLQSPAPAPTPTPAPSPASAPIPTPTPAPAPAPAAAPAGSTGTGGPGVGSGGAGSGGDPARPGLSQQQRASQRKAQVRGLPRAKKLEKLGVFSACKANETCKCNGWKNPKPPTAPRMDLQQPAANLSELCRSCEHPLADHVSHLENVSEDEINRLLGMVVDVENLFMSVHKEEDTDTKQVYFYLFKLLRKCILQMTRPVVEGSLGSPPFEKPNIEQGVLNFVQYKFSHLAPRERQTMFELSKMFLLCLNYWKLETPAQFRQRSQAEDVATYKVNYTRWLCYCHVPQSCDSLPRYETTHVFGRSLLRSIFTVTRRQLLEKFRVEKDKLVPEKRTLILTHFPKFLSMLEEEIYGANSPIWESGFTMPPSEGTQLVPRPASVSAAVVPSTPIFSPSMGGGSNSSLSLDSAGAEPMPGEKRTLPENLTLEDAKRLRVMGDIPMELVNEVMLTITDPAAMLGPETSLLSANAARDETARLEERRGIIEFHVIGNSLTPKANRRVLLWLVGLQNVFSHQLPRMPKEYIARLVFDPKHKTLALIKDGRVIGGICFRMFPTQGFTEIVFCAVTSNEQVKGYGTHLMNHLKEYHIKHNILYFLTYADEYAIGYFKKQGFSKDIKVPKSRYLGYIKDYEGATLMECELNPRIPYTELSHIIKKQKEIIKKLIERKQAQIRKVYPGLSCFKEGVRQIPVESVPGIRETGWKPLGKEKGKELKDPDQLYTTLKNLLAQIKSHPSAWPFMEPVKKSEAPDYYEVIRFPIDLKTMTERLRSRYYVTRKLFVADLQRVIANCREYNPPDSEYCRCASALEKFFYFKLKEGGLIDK
#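 Enzyme at 20nM final was mixed with library compounds for 15 min at room temperature. Peptide H3(1-25) at 75uM, acetyl-CoA at 70uM and ThioGlo1 at 50uM were then added. Plates were read immediately and after 20 min (Ex340nm/Em540nm).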
# TrxR1 inh-1 = rat TrxR1 inhibition. O89049. recombinant rTrxR1, NADPH fluorescence consumption, selenite substrate. Potency, µM (titrated, usually from 114 µM), for the others: top-dose activity change, negative = inhibition, actives largely listed as inhibitors. 390,000 tested, 1% active. AID 588453; also: potency is read from the fitted curve at half-maximal effect; % is scaled to controls: 0 for no effect and ±100 for the full control effect; nearly all actives have a fitted effect of over 65% in size
#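 Rat TrxR1 (90 nM in the dispensed reagent) was pre-reduced with 400 uM NADPH for 5 min at room temperature, then incubated with compound for 15 min. After 400 uM selenite was added, NADPH fluorescence (Ex 340/Em 450 nm) was followed for 8 min.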
# VDR inh = blocks the human vitamin D receptor; VDR-SRC2-3 peptide fluorescence polarization, 2 h; Potency, µM, without a hit: max response, negative = inhibition, hits mostly inhibitors; 400,000 tested, 0.93% active; P11473; also: potency is read from the fitted curve at half-maximal effect; % is scaled to controls: 0 for no effect and ±100 for the full control effect
#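 Fluorescence polarization assay of small-molecule disruption of VDR binding to coregulator peptide SRC2-3. Compounds and controls pin-transferred, then read after 2 h incubation at ambient room temperature.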
# Sfp PPTase inh = inhibitors of Bacillus subtilis Sfp phosphopantetheinyl transferase. Q9F4F7. Biochemical Sfp PPTase activity, qHTS. Potency, µM, for the others: largest response in the series, negative = inhibition, most hits filed as inhibitors. 310,000 tested, 3.5% active;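 also: the enzyme is Sfp with the accession as filed and its product quenches rhodamine fluorescence; potency is read from the fitted curve at half-maximal effect; 0% = enzyme reaction without inhibitor and -100% = no enzyme wells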
#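 Fluorescence-quenching assay: 15 nM Sfp-PPTase preincubated 15 min at room temperature with compound, then 5 uM rhodamine-CoA and 12.5 uM BHQ-2-labelled YbbR peptide added. Fluorescence (ex 525/em 598 nm) read at start and after 30 min; difference gives rate.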
# USP1-UAF1 confirm = USP1-UAF1 deubiquitinase inhibition validated; shares compounds with VDR inh; Ub-Rhodamine cleavage, fluorescence kinetic read; Potency, µM (titrated, usually from 56.8 µM), for inactives: at the top dose activity change, negative = inhibition, most hits filed as inhibitors; 50 tested, 50% active
# VDR confirm = confirmation of human vitamin D receptor inhibitors; shares compounds with VDR inh; VDR-coactivator inhibition assay, qHTS confirmation; Potency, µM, hits mostly inhibitors; 840 tested, 89% active; AID 602199; also: potency is read from the fitted curve at half-maximal effect
# VDR FP fluor = blocks human VDR-coactivator binding in fluorescein assay; 840 tested, 48% active; shares compounds with VDR inh; Potency, µM (top dose mostly 57.1 µM), without a hit: at the top dose activity change, negative = inhibition, most hits filed as inhibitors; VDR-coactivator binding, fluorescein fluorescence polarization; also: potency is read from the fitted curve at half-maximal effect
# VDR bla = VDR (human) inhibition, cell-based beta-lactamase validation; shares compounds with VDR inh; VDR beta-lactamase reporter cells, FRET ratio; cells co-treated with VDR agonist LG190178; Potency, µM (highest dose often 46.1 µM), without a hit: top-dose activity change, negative = inhibition, actives largely listed as inhibitors; 840 tested, 23% active; AID 602202; also: potency is read from the fitted curve at half-maximal effect; % is scaled to controls: 0 for no effect and ±100 for the full control effect
# VDR viability = cell toxicity, VDR inhibitor hit counter-screen; shares compounds with VDR inh; cytotoxicity counter-screen, cell viability, qHTS; Potency, µM (titrated, usually from 48.3 µM), for the others: at the highest dose activity change, negative = cytotoxicity, most hits filed as cytotoxic; 840 tested, 18% active;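 also: potency is read from the fitted curve at half-maximal effect; plate controls were DMSO for no effect and high-concentration cycloheximide for full effect; nearly all actives have a fitted effect of over 75% in size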
# GR counterassay = glutathione reductase inhibition, TrxR1 selectivity check | purified GR, DTNB reduction absorbance 405 nm kinetic | AID 652020 | activity change, negative = inhibition, % at 57.1 µM | 55 tested, under 10 active | shares compounds with TrxR1 inh-1
# TrxR1 inh-2 = blocks rat thioredoxin reductase 1 in hit validation | shares compounds with TrxR1 inh-1 | recombinant TrxR1, NADPH fluorescence consumption, selenite substrate | Potency, µM, actives largely listed as inhibitors | 55 tested, 50% active
# TrxR1 insulin MOA = TrxR1 inhibition in insulin mechanism assay | shares compounds with TrxR1 inh-1 | TrxR1 Trx-coupled insulin reduction, NADPH absorbance 340 nm | Potency, µM | 55 tested, 20% active;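 active = compounds with a measured potency under 100 micromolar; inconclusive = filed, but no rule given; inactive = potency at or above that, or unmeasurable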
# TrxR1 inh-3 = rat thioredoxin reductase 1 inhibition, DTNB assay; purified TrxR1, DTNB reduction, A412; 55 tested, 90% active; shares compounds with TrxR1 inh-1; Potency, µM; AID 652256;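 active = a half-inhibiting concentration could be measured and was below 100 µM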
# GLS hit conf = confirmation of human glutaminase inhibitors; biochemical glutaminase enzyme inhibition assay; 35 tested, under 10 active; Potency, µM (titrated, usually from 46.1 µM), for inactives: at the highest dose activity change, negative = inhibition, actives largely listed as inhibitors; AID 624261; shares compounds with GLS inh; calls by dose curve
# HRP GOx counter = counter-screen for glutaminase inhibitors: HRP coupled enzyme inhibition; 35 tested, under 10 active; shares compounds with GLS inh; HRP/glutamate oxidase coupled Amplex Red fluorescence counterscreen; AID 624262; activity change, negative = inhibition, % at 46.1 µM
# HEK293 tox = reduces HEK-293 viability in glutaminase inhibitor counter-screen | 35 tested, under 10 active | shares compounds with GLS inh | activity change, negative = cytotoxicity, % at 46.1 µM | HEK-293 viability, CellTiter-Glo luminescence, 24 h | AID 624264
# An asterisk follows results filed as active; i = inactive; ? = inconclusive; / = no result given; [ ] = dose if it differs, or a comment. Only some compounds are listed: those with a hit (about 3.8% of all), similar ones and a draw of the others. Unless noted, calls follow the shape of the dose curve; as a rule, active = well fitted curve in the direction sought with a large enough effect; inconclusive = small, poorly fitted or top-dose-only effect, or another doubt; inactive = no such curve, though single readings can be large; an effect the other way counts as inactive or inconclusive.
SMILES,TrxR1 substrate,GLS inh,KAT2A inh,TrxR1 inh-1,VDR inh,Sfp PPTase inh,VDR confirm,VDR FP fluor,VDR bla,VDR viability,others
CCC(Sc1ccc(C(=O)O)cc1)C(=O)O (stereo not drawn),-3%[57.1 µM],1%,1%,22%,12%,23%,/,/,/,/,
CNC(=O)c1nnsc1S(=O)c1ccc(Cl)cc1 (stereo not drawn),5%[57.1 µM],0%,-16%,0.35µM*,5.6µM*,13µM*,3.8*,4.5µM*,16µM*,?,
COc1cc(-c2cc(C(=O)Nc3cc(S(=O)(=O)N4CCOCC4)ccc3O)c3ccccc3n2)cc(OC)c1OC,-12%,-7%,-20%,-4%,?,/,?,32µM*,1%,29%,
COc1ccc(C(Nc2cc(C)ccn2)c2ccc3ccc(C)nc3c2O)cc1 (stereo not drawn),3%,-2%,18%,14µM*,?,6%,6.3*,3.5µM*,2%,8%,
CCOC(=O)c1c(-c2ccc(OCC)cc2)csc1NC(=O)CCN1C(=O)c2ccccc2C1=O,/,/,-1%,/,/,-3%,/,/,/,/,
O=C(Nc1ccccc1O)c1cccc(S(=O)(=O)Nc2ccccc2O)c1,7%[57.1 µM],10µM*,/,6%[57.1 µM],5%,/,/,/,/,/,GLS hit conf=?;HRP GOx counter=?;HEK293 tox=1
O=S(=O)(Nc1ccccc1O)c1cccc2cccnc12,7%[57.1 µM],?,1%,9%[57.1 µM],8%,-21%,/,/,/,/,GLS hit conf=-3%;HRP GOx counter=?;HEK293 tox=-5
CCN(CC)c1ccc(NC(=O)COc2ccccc2C#N)cc1S(=O)(=O)Nc1ccccc1OC,2%[57.1 µM],?,0%,-8%[57.1 µM],79µM*,?,9.5*,?,0%,17%,GLS hit conf=-1%;HRP GOx counter=-3;HEK293 tox=-10
COc1ccc(CCN2C(=O)c3cccnc3C2=O)cc1OC,-5%,2%,-8%,-3%,-14%,30%,/,/,/,/,
COCC(=O)N(Cc1cc2cc(OC)ccc2[nH]c1=O)c1ccccc1OC,41%,-4%,-10%,9%,-15%,0%,/,/,/,/,
Oc1cc2c(cc1C(c1ccc(Br)cc1)N1CCCC1)OCO2 (stereo not drawn),-18%[57.1 µM],-3%,-5%,2.5µM*,40µM*,18µM*,13*,10µM*,-4%,?,
Nc1cc(S(=O)(=O)Nc2ccccc2Cl)ccc1N1CCCCC1,-9%,32%,-28%,-18%,?,/,7.1*,7.1µM*,-26%,-27%,
Cc1ccc2nc3sc(C(=O)N4CCCc5ccccc54)c(N)c3cc2c1,-3%,7%,-1%,11%[57.1 µM],-1%,22%,/,/,/,/,
Cc1ccc(S(=O)(=O)Nc2nsc(N)n2)cc1,-4%,-6%,-3%,1%,7.1µM*,35µM*,5.3*,?,27%,-10%,
CN(c1ccccc1)S(=O)(=O)c1ccc(NC(=O)c2nc(S(C)(=O)=O)ncc2Cl)cc1,0%,-25%,-4%,0.79µM*,20µM*,28µM*,3.8*,3.5µM*,3.7µM*,8.2µM*,
CC[C@H](C)[C@@H]1NC(=O)[C@H]([C@@H](C)CC)NC(=O)[C@@H](CC(C)C)NC(=O)[C@H](Cc2ccccc2)NC(=O)[C@H](Cc2ccccc2)NC(=O)[C@@H]2CCCN2C(=O)[C@@H]2CCCN2C(=O)[C@H](C(C)C)NC(=O)[C@H](CC(C)C)NC1=O,-6%,-1%,0%,-5%,-5%,/,/,/,/,/,
CCc1nnc(NC(=O)CCC2CCCCC2)s1,3%,1%,/,19%,-7%,/,/,/,/,/,
Cc1ccc2nc(-c3ccccc3)c(-c3ccccc3)nc2c1,15%,3%,1%,20%,24%,-15%,/,/,/,/,
O=[N+]([O-])c1ccc(Cl)c(S(=O)(=O)/N=C(/Sc2ccc(Br)cc2)c2ccccc2)c1,-2%,/,/,-9%,?,/,7.1*,5µM*,10%,8%,
COc1cc(OC)cc(-c2ncc3ccccn23)c1,47%,2%,-7%,-2%,3%,-11%,/,/,/,/,
C#CCOc1ccc(/C=C2/C(=O)ON=C2C)cc1Cl,-5%[57.1 µM],4%,-2%,-33%,45µM*,?,6*,?,-3%,9%,
